{"source": "PubChem BioAssay AID651791", "about": "(National Center for Advancing Translational Sciences (NCATS), 2012)", "note": "Inconclusive results are not listed. Calls of active or inactive are those of the source. Calls come from the whole dose curve; as a rule, active = well fitted inhibition curve with a large enough effect; inconclusive = small, poorly fitted or top-dose-only effect; inactive = no such curve, though single readings can be large or run the other way. Potency is the fitted concentration of half-maximal effect.", "data": [{"assay": "InCell qHTS Assay for Inhibitors of the mTORC1 Signaling Pathway in MEF (Tsc2-/-, p53-/-) Cells: Hit Validation;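 note: phospho-S6 Ser235/236 signal normalized to propidium iodide cell count per well; nearly all actives have a fitted effect of over 75% in size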", "conditions": "phospho-rpS6 immunofluorescence, 24 h; activity change, negative = inhibition: at 38.3 µM (top of the series)", "units": {"activity change, negative = inhibition": "%"}, "values": [{"smiles": "O=C(Cn1c(=O)c2cccn2c2ccccc21)NCc1ccccc1F", "activity change, negative = inhibition": -100}, {"smiles": "COc1ccc(CN2CCN(c3ncnc4sc5c(c34)CCCC5)CC2)cc1F", "activity change, negative = inhibition": -100}, {"smiles": "CC1=Nc2cc(C(=O)NC(C)C)ccc2Sc2ccc(C)cc21", "activity change, negative = inhibition": -100}, {"smiles": "CCOc1ccc(S(=O)(=O)N(C(C)=O)c2ccc3oc(C)c(C(=O)OC)c3c2)cc1", "activity change, negative = inhibition": -100}, {"smiles": "Cc1nn(CCCC(=O)NCc2cccc(Cl)c2)c(=O)c2c1sc1ccccc12", "activity change, negative = inhibition": -100}, {"smiles": "CCC(C)n1c(SCc2c(F)cccc2Cl)nc2ccsc2c1=O", "note": "(configuration not stated)", "activity change, negative = inhibition": -100}, {"smiles": "Cc1ccc(NC(=O)c2c(C)oc3ccc(O)c(CN(C)Cc4ccccc4)c23)c(C)c1", "activity change, negative = inhibition": -100}, {"smiles": "CCC1=Nc2cc(C(=O)NC3CCCC3)ccc2Sc2ccc(Br)cc21", "activity change, negative = inhibition": -100}, {"smiles": "COc1ccc(-c2[nH]nc3nc(-c4cc(OC)c(OC)c(OC)c4)cc(C(=O)O)c23)cc1", "activity change, negative = inhibition": -100}, {"smiles": "CCc1ccc(S(=O)(=O)N(C(=O)Oc2ccccc2)c2ccc3oc(C)c(C(=O)OC)c3c2)cc1", "activity change, negative = inhibition": -12.1}, {"smiles": "COc1ccc(NC(=O)CSc2nc3ccccc3nc2N2CCC(C)CC2)cc1", "activity change, negative = inhibition": -100}, {"smiles": "O=C(Nc1cccc(NC(=O)c2ccccc2Cl)c1)c1cccc(Br)c1", "activity change, negative = inhibition": -100}, {"smiles": "O=C(CCn1cnc2onc(-c3ccc(F)cc3)c2c1=O)Nc1ccc(F)c(Cl)c1", "activity change, negative = inhibition": -100}, {"smiles": "CCOC(=O)c1c(NC(=O)c2cc(CC)on2)sc(C(C)=O)c1C", "activity change, negative = inhibition": -100}, {"smiles": "CCN(CC)c1ccc(NC(=O)CN(C)S(=O)(=O)c2cccc3nsnc23)c(C)c1", "activity change, negative = inhibition": -100}, {"smiles": "CCS(=O)(=O)c1ncc(Cl)c(C(=O)N2CCN(c3ccc(OC)cc3)CC2)n1", "Potency": "4.65 µM (active)"}, {"smiles": "Cc1n[nH]c(C)c1S(=O)(=O)N(CC(=O)Nc1ccc(C(F)(F)F)cc1)c1ccc(C(C)C)cc1", "activity change, negative = inhibition": -23.7}, {"smiles": "Cc1ccc(NC(=O)CSc2nc(-c3ccco3)cc(C(F)(F)F)n2)cc1C", "activity change, negative = inhibition": -100}, {"smiles": "CCc1ccc(S(=O)(=O)c2nnn(-c3ccc(F)cc3)c2N)cc1", "activity change, negative = inhibition": -100}, {"smiles": "CC1=C(C(=O)OC2CCCC2)C(c2ccccc2Cl)CC(=O)N1", "note": "(configuration not stated)", "activity change, negative = inhibition": -100}, {"smiles": "COc1ccccc1CNC(=O)CCCn1c(=O)c2cccn2c2ccccc21", "activity change, negative = inhibition": -100}, {"smiles": "Cc1ccc(C)c(N2CCN(CCCNC(=O)C3COc4ccccc4C3)CC2)c1", "note": "(configuration not stated)", "activity change, negative = inhibition": -100}]}]}
